Screens deposited in PubChem BioAssay by National Center for Advancing Translational Sciences (NCATS).
The full list was thinned out, with hits kept by preference.
GPT2 inh = Primary qHTS assay for inhibitors of Glutamate pyruvate transaminase 2 (GPT2). Recombinant GPT2, coupled pyruvate oxidase/HRP Amplex Red fluorescence. 0.25% of 100,000 active. Potency, µM (doses to about 57.7 µM), actives largely listed as inhibitors. Alanine aminotransferase 2 (Homo sapiens), Q8TD30; active = well fitted inhibition curve with a large enough effect; also: nearly all actives have a fitted effect of over 60% in size
Target sequence (Q8TD30 whole entry, looked up): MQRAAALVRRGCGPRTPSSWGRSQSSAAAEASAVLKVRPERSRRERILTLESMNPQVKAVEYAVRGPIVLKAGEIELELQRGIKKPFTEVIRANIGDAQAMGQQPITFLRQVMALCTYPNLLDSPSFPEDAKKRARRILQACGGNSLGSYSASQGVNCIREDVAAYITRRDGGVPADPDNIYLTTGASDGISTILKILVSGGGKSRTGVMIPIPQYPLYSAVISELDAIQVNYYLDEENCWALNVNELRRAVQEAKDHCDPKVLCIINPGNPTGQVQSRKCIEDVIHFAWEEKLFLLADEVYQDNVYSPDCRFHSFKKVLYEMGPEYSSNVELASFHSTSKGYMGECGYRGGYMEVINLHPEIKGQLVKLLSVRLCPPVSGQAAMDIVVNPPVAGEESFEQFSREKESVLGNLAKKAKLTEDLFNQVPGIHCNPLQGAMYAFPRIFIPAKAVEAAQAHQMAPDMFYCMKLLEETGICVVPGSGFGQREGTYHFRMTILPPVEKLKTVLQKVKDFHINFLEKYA
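Fluorescence of coupled pyruvate oxidase/HRP/Amplex Red system (50uM Amplex, 30 min, dark) reports pyruvate formed by GPT2. Enzyme reaction: 10ng/uL GPT2, 2mM L-alanine, 250uM a-KG, 30 min room temperature, pH 7.5; 50uM AOA control.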
Hits are given with their value; n = inactive; ! = not active in a repeat; [ ] = another dose, or the depositor's remark.

SMILES | GPT2 inh
COc1ccc(-c2cc(-c3cccnc3OC)cn3cncc23)cc1 | n
COc1ccc(C(=O)N[C@H]2C[C@H]3C(=O)NC[C@@H](CCC(=O)NCc4cccnc4)N3C2)cc1 | n
COc1ccc(-c2nn(-c3cc(C)ccc3C)c(OC(C)=O)c2-c2ccc(NC(C)=O)cc2)c(OC)c1 | 2.8µM
C=C[C@H]1[C@H](O[C@@H]2O[C@H](CO)[C@@H](O)[C@H](O)[C@H]2O)OC=C(C(=O)OC)[C@H]1CC=O | n
COc1ccc(NC(=O)c2ccc3c(c2)N(C(=O)c2ccc(OC)cc2)CC3)cc1 | n
NC(=O)N/N=C/c1ccc([N+](=O)[O-])o1 | 32µM!
CCCc1nnc(C[C@@H]2C[C@@H](C(C)C)[C@H](CNc3cccnc3)C=C2C)o1 | 10µM
c1ccc(OCCNc2nc(-c3cccnc3)nc3c2CCNCC3)cc1 | n
CC(C)(Cc1ccccc1)NCC(O)c1ccc(O)c(NS(C)(=O)=O)c1 (configuration not stated) | n
CC(C)N[C@H]1C[C@@H](Cc2cc(COc3ccccc3)on2)C1(C)C | n
COc1ccc(-c2nc(C)nc3c2CN(Cc2ccc(NC(C)=O)cc2)CC3)cc1 | n
Cc1nnc(SCC2=C(C(=O)O)N3C(=O)[C@@H](NC(=O)Cn4cnnn4)[C@H]3SC2)s1 | n
Cc1cn2nc(C(=O)N3CCC(C(=O)Nc4ccccc4)CC3)cc2c(=O)[nH]1 | n
CN1CCc2cc(Cl)c(O)cc2[C@@H](c2ccccc2)C1 | n
CN1Cc2sccc2C(c2ccc(O)c(O)c2)C1 (configuration not stated) | 4µM
O=C(NC[C@H]1O[C@@H](CO)[C@@H](O)[C@H]1N1CCN(c2cccc(C(F)(F)F)c2)CC1)c1ccc(C(F)(F)F)cc1 | n
CCCCc1nn(CC(=O)N2C[C@H]3CC=C(C)C[C@H]3C2)c(=O)n1CC | n
NC[C@H](O)c1ccc(O)c(O)c1 | 10µM!
CO/N=C(/C(=O)N[C@@H]1C(=O)N2C(C(=O)O)=C(CSC(=O)c3ccco3)CS[C@H]12)c1csc(N)n1 | n
COc1ccc(-n2nc(C3CCCN(C(=O)Nc4ccc(Cl)cc4)C3)[nH]c2=O)cc1 (configuration not stated) | n
Cc1ccc(C(=O)N[C@@H]2CN(c3ncccn3)C[C@H]2CO)nc1 | n
COc1ccc(Nc2ccnc(N3CCC(NC(=O)c4ccccc4C)CC3)n2)cc1 | n
O=c1cc(-c2ccc(O)c(O)c2)oc2cc(O)cc(O)c12 | n
CN(C)CCn1nnnc1SCC1=C(C(=O)O)N2C(=O)[C@@H](NC(=O)Cc3csc(N)n3)[C@H]2SC1 | 18µM
O=C1c2ccccc2-[n+]2ccc3c([nH]c4ccccc43)c21 | 0.27µM
SMILES | GPT2 inh
CC(C)NCC(O)c1ccc(O)c(O)c1 (configuration not stated) | 17µM!
Oc1ccc(C(O)CNCCCCCCNCC(O)c2ccc(O)c(O)c2)cc1O (configuration not stated) | n
Nc1cc(N2CCN(Cc3ncc[nH]3)CC(C(=O)O)C2)ncn1 (configuration not stated) | n
COc1cc(F)ccc1-c1ccc2c(n1)c(=O)ncn2CCC(F)(F)F | n
Cc1n[nH]c(C)c1Cc1sc2c(c1C(=O)N1C[C@H](O)CO1)c(=O)n(C)c(=O)n2CC(C)C | n
Oc1cc(O)cc(C=Cc2ccc(O)c(O)c2)c1 | 4.3µM
NC(=O)Cc1c[nH]c2ncc(-c3ccc(Cl)cc3)cc12 | n
COC[C@H]1C[C@H]2C[C@@H](OC)[C@H](N(C)Cc3cccc(F)c3)[C@]2(O)CO1 | n
CC(C(=O)NCc1ccccc1)C1CCOCC1 (configuration not stated) | n
CC(C)(C)C1CCC2(CC1)NC(=O)N(CC(=O)NC1CCCCC1)C2=O (configuration not stated) | n
O=C1Nc2ccccc2CNC12CCN(Cc1ccc(C(F)(F)F)cc1)CC2 | n
C=C[C@H]1[C@H](O[C@@H]2O[C@H](CO)[C@@H](O)[C@H](O)[C@H]2O)OC=C(C(=O)OC)[C@H]1C[C@@H]1c2cc(O)c(O)cc2CCN1C(C)=O | 3.2µM
O=C1C(c2c(O)[nH]c3ccccc23)=Nc2ccccc21 | n
N#Cc1ccc(CN2CC[C@@H]3OCC(=O)N(CCc4cccnc4)[C@H]3CC2)cc1 | n
CCOC(=O)c1ccc(NC(=O)CC2CCCCN(C)C2=O)cc1 (configuration not stated) | n
Cn1c(C(=O)Nc2ccc(N3CCOCC3)cc2)cc2c1CCN(Cc1ccccc1)C2 | 22µM
CC(=O)Nc1ccc(/C=N/NC(N)=S)cc1 | n
Cc1cc(NCc2ccc(S(N)(=O)=O)cc2)n2nc(C)c(C)c2n1 | n
CNC[C@H](O)c1ccc(O)c(O)c1 | 14µM!
c1coc(-c2nc3ncccc3[nH]2)c1 | n
CCCc1nnc(C[C@@H]2C[C@@H](C(C)C)[C@H](CO)C=C2C)o1 | n
O=C(NCc1cc(-c2ccco2)on1)[C@H]1CNC[C@@H](C(=O)N2CCOCC2)C1 | n
O=C(c1cc(C2CC2)[nH]n1)N1CCc2n[nH]c(=O)n2CC1 | n
COc1ccccc1-c1cc2c(ccn2C(C)C)c(C(=O)NCc2c(C)cc(C)[nH]c2=O)n1 | n
CN(C)C[C@@H]1CN(Cc2ccccc2)C[C@H]1NS(=O)(=O)c1ccc(C#N)cc1 | n
O=C1CCC2(CNC(=O)C3CCC3)CCCC=C2N1 (configuration not stated) | n
